From PubChem BioAssay (Tox21)
Records with an inconclusive call do not appear. Entries that show only a call come without a potency. Active and inactive are the calls of the source. Unless noted, calls come from the whole dose curve.

Legend:
[1] = Nuclear factor erythroid 2-related factor 2/antioxidant responsive element (Nrf2/ARE) small molecule agonists: qHTS cell viability counter screen in human keratinocytes (AID 1919968; active = well fitted curve in the direction sought with a large enough effect in the repeat runs; an effect the other way counts as inactive or inconclusive; note: nearly all actives have a fitted effect of over 55% in size; note: potency is the fitted concentration of half-maximal effect)
Procedure, shortened: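 KeratinoSens cells (HaCaT keratinocytes stably carrying an ARE-luciferase reporter) were seeded at 1,500 cells/well and rested 5 h at 37 C/5% CO2. They were then exposed to compounds in DMSO for 23 h. Viability was read by CellTiter-Fluor fluorescence after 1 h.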

[2] = molecular target: Gonadotropin-releasing hormone receptor (Homo sapiens) (UniProt P30968); test: Human gonadotropin-releasing hormone receptor (GnRHR) small molecule agonists, calcium flux assay in GnRHR-HEK293 cells (AID 1920063); note: nearly all actives have a fitted effect of over 35% in size; note: potency is the fitted concentration of half-maximal effect
Sequence of Gonadotropin-releasing hormone receptor (Homo sapiens) (P30968 whole entry, looked up): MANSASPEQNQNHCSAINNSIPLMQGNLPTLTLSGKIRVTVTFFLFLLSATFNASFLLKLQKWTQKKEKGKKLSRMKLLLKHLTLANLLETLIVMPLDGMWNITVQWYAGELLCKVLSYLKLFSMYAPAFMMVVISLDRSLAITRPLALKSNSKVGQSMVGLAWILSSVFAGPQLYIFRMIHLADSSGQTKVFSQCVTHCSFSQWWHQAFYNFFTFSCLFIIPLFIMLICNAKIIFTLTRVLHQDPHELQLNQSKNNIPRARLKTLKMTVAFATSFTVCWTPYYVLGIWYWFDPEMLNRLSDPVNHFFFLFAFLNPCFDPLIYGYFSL
Procedure, shortened: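 HEK293 cells stably expressing human GnRHR were plated 18 h at 37 °C, loaded with calcium dye 1 h at 37 °C, then given compound in agonist mode; fluorescence (Ex/Em 480/540) read kinetically for 3 min at 1 s intervals.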

[3] = molecular target: KiSS-1 receptor (Homo sapiens) (UniProt Q969F8); test: Human kisspeptin (KISS1R) small molecule agonists, calcium flux assay in KISS1R-HEK293 cells (AID 1920064; active = well fitted curve in the direction sought with a large enough effect in the repeat runs; an effect the other way counts as inactive or inconclusive; note: potency is the fitted concentration of half-maximal effect)
Sequence of KiSS-1 receptor (Homo sapiens) (Q969F8 whole entry, looked up): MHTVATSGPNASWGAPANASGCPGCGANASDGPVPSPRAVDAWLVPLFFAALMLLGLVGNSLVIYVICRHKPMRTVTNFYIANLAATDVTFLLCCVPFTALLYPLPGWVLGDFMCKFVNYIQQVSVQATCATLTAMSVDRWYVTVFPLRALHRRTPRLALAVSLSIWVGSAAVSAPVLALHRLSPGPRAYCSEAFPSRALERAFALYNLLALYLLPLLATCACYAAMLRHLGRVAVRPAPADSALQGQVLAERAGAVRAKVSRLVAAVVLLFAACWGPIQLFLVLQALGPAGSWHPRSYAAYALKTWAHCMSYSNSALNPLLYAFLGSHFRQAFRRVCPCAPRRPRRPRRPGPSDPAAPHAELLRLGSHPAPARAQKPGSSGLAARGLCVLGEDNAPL
Procedure, shortened: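 HEK293 cells stably expressing human KISS1R were plated 18 h at 37 °C, loaded with calcium dye for 1 h at 37 °C, then given compound by pin tool. Fluorescence (Ex/Em 480/540) was read kinetically for 3 min.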

[4] = G protein-coupled receptor (GPCR) small molecule agonists, calcium flux assay: HEK293 wild type cell line counter screen (AID 1920065); note: potency is the fitted concentration of half-maximal effect
Procedure, shortened: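 Cells were plated and cultured 18 h at 37 C/5% CO2, then loaded with calcium dye for 1 h at 37 C. Compounds in DMSO were pin-transferred in agonist mode, and fluorescence (Ex/Em 480/540) was read kinetically for 3 min at 1 s intervals.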

[5] = p53 small molecule agonists, cell-based qHTS assay with human liver microsomes (AID 1963577);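 note: p53 response element beta-lactamase reporter cells with liver microsomes plus NADPH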
Procedure, shortened: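 Metabolically competent format: test substances, human liver microsomes and NADPH (both 0.5 mg/mL final) incubated with p53RE-bla cells 16 h at 37 C. Beta-lactamase reporter signal then quantified by fluorescence.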

[6] = p53 small molecule agonists, cell-based qHTS assay with rat liver microsomes (AID 1963578)
Procedure, shortened: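 Each plate received p53RE-bla cells, then compound, then rat liver microsomes and NADPH (both 0.5 mg/mL final). Plates were held 16 h at 37 C, and beta-lactamase activity was detected with LiveBLAzer over 2 h.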

[7] = p53 small molecule agonists, cell-based qHTS assay with rat liver microsomes: qHTS cell viability counter screen (AID 1963580); note: nearly all actives have a fitted effect of over 45% in size
Procedure, shortened: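 p53RE-bla HCT-116 cells (4,000/well) rested 5 h at 37 C, then given Tox21 compounds in DMSO with rat liver microsomes (0.5 mg/mL final) plus NADPH (0.5 mg/mL final) for 16 h at 37 C. Viability read by CellTiter-Glo luminescence after 30 min at room temperature.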

[8] = p53 small molecule agonists, cell-based qHTS assay: qHTS cell viability counter screen (AID 1963581); note: nearly all actives have a fitted effect of over 45% in size
Procedure, shortened: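 p53RE-bla HCT-116 cells were exposed to compounds for 16 h at 37 C; after the beta-lactamase FRET read in the same wells, CellTiter-Glo was added and luminescence (intracellular ATP) read after 30 min at room temperature.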

[9] = p53 small molecule agonists, cell-based qHTS assay (AID 1963582; active = well fitted activation curve with a large enough effect in the signal ratio in the repeat runs, not every such curve was filed as active; the % refers to the signal ratio)
Procedure, shortened: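 p53RE-bla beta-lactamase reporter cells rested 5 h at 37 C/5% CO2, then received compounds in DMSO by pin transfer and were incubated 16 h at 37 C. LiveBLAzer B/G FRET substrate was loaded for 2 h at room temperature before fluorescence reading.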

[10] = molecular target: 5-hydroxytryptamine receptor 2A (Homo sapiens) (UniProt P28223); test: 5-hydroxytryptamine receptor 2A (HTR2A) small molecule agonists, cell-based qHTS assay (AID 1963587); note: nearly all actives have a fitted effect of over 30% in size; note: potency is the fitted concentration of half-maximal effect
Sequence of 5-hydroxytryptamine receptor 2A (Homo sapiens) (P28223 whole entry, looked up): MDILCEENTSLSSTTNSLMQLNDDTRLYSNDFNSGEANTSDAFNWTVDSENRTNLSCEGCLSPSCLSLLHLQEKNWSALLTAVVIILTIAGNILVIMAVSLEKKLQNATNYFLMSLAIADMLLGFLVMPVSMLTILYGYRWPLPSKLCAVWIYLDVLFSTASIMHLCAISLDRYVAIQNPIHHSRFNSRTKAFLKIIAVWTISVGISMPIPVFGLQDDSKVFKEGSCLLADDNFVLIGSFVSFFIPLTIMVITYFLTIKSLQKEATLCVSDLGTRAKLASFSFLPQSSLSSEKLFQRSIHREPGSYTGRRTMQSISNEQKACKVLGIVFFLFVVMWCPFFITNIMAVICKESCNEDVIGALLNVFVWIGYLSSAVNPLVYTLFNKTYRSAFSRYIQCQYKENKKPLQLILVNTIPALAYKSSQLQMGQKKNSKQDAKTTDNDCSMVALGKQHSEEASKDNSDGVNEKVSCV
Procedure, shortened: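 HTR2A-CHO cells, plated 18 h at 37 C/5% CO2, dye-loaded 1 h at 37 C; compounds in DMSO added by pin tool (agonist mode). Intracellular calcium flux read as kinetic fluorescence on FDSS over 2 min at 1 s intervals.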

[11] = molecular target: Muscarinic acetylcholine receptor M1 (Homo sapiens) (UniProt P11229); test: Cholinergic receptor muscarinic 1 (CHRM1) small molecule agonists, cell-based qHTS assay (AID 1963589); note: nearly all actives have a fitted effect of over 35% in size; note: potency is the fitted concentration of half-maximal effect
Sequence of Muscarinic acetylcholine receptor M1 (Homo sapiens) (P11229 whole entry, looked up): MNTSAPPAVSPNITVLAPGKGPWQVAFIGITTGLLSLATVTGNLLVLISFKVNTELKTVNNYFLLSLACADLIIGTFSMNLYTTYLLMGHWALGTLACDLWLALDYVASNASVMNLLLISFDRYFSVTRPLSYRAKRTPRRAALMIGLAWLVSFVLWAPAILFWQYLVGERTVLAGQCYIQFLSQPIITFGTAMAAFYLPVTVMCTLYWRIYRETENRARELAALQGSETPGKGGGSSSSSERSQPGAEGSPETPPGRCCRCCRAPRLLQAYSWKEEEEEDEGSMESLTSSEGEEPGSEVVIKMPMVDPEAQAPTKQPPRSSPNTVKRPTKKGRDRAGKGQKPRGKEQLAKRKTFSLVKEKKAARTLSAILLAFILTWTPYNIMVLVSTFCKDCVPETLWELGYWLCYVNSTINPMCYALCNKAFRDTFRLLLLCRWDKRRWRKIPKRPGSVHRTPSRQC
Procedure, shortened: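 CHO cells stably expressing human CHRM1, seeded 18 h at 37 C/5% CO2, dye-loaded 1 h at 37 C, then given compound in agonist mode; intracellular calcium fluorescence read kinetically at 1 s intervals. Fifteen concentrations, three independent runs.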

[12] = cAMP Responsive Elements (CRE) small molecule agonists, cell-based qHTS assay (AID 1963590)
Procedure, shortened: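 CRE-bla HEK 293T cells in DMEM with 10% dialyzed FBS, NEAA, pyruvate and 25 mM HEPES were plated 18 h at 37 C/5% CO2, then exposed to compounds in DMSO for 3 h before LiveBLAzer B/G FRET substrate addition.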

[13] = cAMP Responsive Elements (CRE) small molecule antagonists, cell-based qHTS assay (AID 1963591; active = well fitted inhibition curve with a large enough effect in the signal ratio in the repeat runs, not every such curve was filed as active; the % refers to the signal ratio)
Procedure, shortened: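 CRE-bla HEK293T cells were plated 18 h at 37 °C/5% CO2, pinned with compound in DMSO, then stimulated with NKH477 at 0.25 uM final for 3 h. LiveBLAzer B/G FRET substrate was added and plates incubated 2 h at room temperature.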

[14] = molecular target: D(2) dopamine receptor (Homo sapiens) (UniProt P14416); test: Dopamine D2 receptor (DRD2) small molecule agonists, cell-based qHTS assay (AID 1963594); note: nearly all actives have a fitted effect of over 35% in size; note: potency is the fitted concentration of half-maximal effect
Sequence of D(2) dopamine receptor (Homo sapiens) (P14416 whole entry, looked up): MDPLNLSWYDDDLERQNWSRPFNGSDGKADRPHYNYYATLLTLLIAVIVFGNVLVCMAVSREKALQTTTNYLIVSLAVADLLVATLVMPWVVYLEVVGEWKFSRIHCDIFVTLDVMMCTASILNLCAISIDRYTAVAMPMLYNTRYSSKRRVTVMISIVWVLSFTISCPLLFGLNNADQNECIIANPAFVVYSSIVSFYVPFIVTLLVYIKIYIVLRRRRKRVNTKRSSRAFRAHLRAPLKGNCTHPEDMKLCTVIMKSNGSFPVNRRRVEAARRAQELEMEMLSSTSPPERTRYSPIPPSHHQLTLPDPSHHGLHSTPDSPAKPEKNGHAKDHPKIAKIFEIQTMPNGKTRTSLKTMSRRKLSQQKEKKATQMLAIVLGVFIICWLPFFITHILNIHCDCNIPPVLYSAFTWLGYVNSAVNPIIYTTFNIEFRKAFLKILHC
Procedure, shortened: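 HEK293 cells stably expressing DRD2 were cultured 24 h at 37 C, then given Ro20-1724 (0.1 mM final) and compounds for 10 min at room temperature. NKH477 (200nM) was then added for 30 min. cAMP was read by HTRF.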

[15] = molecular target: 5-hydroxytryptamine receptor 2A (Homo sapiens) (UniProt P28223); test: 5-hydroxytryptamine receptor 2A (HTR2A) small molecule antagonists, cell-based qHTS assay (AID 1963586); note: nearly all actives have a fitted effect of over 45% in size
Procedure, shortened: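 Antagonist-mode intracellular calcium assay: DOI (4 nM) added after 5 min compound pre-incubation at room temperature to dye-loaded HTR2A-CHO cells. Fluorescence followed for 3 min, sampled every second.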

[16] = molecular target: Beta-2 adrenergic receptor (Homo sapiens) (UniProt P07550); test: Adrenergic beta2 receptor (ADRB2) small molecule antagonists, cell-based qHTS assay (AID 1963592); note: series mostly up to about 92 µM; nearly all actives have a fitted effect of over 50% in size
Sequence of Beta-2 adrenergic receptor (Homo sapiens) (P07550 whole entry, looked up): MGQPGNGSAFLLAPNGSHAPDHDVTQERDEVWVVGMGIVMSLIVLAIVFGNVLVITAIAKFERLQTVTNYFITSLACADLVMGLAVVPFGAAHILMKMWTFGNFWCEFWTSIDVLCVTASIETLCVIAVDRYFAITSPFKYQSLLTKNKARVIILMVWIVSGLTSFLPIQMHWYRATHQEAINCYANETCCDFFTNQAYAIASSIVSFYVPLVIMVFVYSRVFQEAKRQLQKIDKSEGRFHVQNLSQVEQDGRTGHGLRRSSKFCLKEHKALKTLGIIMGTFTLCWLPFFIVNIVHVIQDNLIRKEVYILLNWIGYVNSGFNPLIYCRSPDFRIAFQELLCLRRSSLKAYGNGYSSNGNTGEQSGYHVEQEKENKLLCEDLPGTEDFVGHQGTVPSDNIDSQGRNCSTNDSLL
Procedure, shortened: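 Cells (CHO, stable ADRB2 overexpression) incubated 18-20hr at 37C; compounds added from DMSO; agonist mix (1nM isoproterenol, 100uM IBMX, 25uM Ro-20-1724) added; 0.5hr RT; d2-cAMP and anti-cAMP-cryptate added; 1hr RT; 665/615 nm read.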

[17] = molecular target: D(2) dopamine receptor (Homo sapiens) (UniProt P14416); test: Dopamine D2 receptor (DRD2) small molecule antagonists, cell-based qHTS assay (AID 1963595; active = well fitted inhibition curve with a large enough effect in the signal ratio in the repeat runs, with a control signal flat; the % refers to the signal ratio)
Procedure, shortened: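 Human DRD2 antagonist qHTS measuring cAMP by HTRF. The cells are exposed to compound for 10 min, then to NKH477 (200 nM) and quinpirole (12 nM) for 30 min at RT, with Ro20-1724 (0.1 mM) present throughout.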

[18] = p53 small molecule agonists, cell-based qHTS assay with human liver microsomes: qHTS cell viability counter screen (AID 1963579); note: nearly all actives have a fitted effect of over 45% in size
Procedure, shortened: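 Tox21 library compounds, delivered from DMSO stocks, were tested on p53RE-bla cells together with 0.5 mg/mL human liver microsomes and 0.5 mg/mL NADPH (final) over 16 h at 37 C; CellTiter-Glo luminescence served as the cytotoxicity measure.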

[19] = molecular target: Muscarinic acetylcholine receptor M1 (Homo sapiens) (UniProt P11229); test: Cholinergic receptor muscarinic 1 (CHRM1) small molecule antagonists, cell-based qHTS assay (AID 1963588); note: nearly all actives have a fitted effect of over 40% in size; note: potency is the fitted concentration of half-maximal effect
Procedure, shortened: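 CHRM1-CHO calcium-flux assay, antagonist mode. Cells were seeded 18 h, dye-loaded 1 h at 37 C and given compound for 5 min at RT, then acetylcholine was added at 50nM. FDSS fluorescence was read 3 min; 15 concentrations, three runs.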

[20] = molecular target: Beta-2 adrenergic receptor (Homo sapiens) (UniProt P07550); test: Adrenergic beta2 receptor (ADRB2) small molecule agonists, cell-based qHTS assay (AID 1963593);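 note: CHO cells stably overexpressing human ADRB2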
Procedure, shortened: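 CHO cells stably over-expressing ADRB2 were plated overnight at 37C, then dosed with compounds plus a stimulation mix containing 100uM IBMX and 25uM Ro-20-1724 for 0.5hr at room temperature. cAMP was measured by HTRF competition, 1hr.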

SMILES | Potency [1] | Potency [2] | Potency [3] | Potency [4] | Potency [5] | Potency [6] | Potency [7] | Potency [8] | Potency [9] | Potency [10] | Potency [11] | Potency [12] | Potency [13] | Potency [14] | Potency [15] | Potency [16] | Potency [17] | Potency [18] | Potency [19] | Potency [20]
CCN(CC)c1ccc2c(-c3ccccc3C(=O)O)c3ccc(=[N+](CC)CC)cc-3oc2c1 | 15.4 µM (active) | 34.7 µM (active) | 49 µM (active) | 34.7 µM (active) | inactive | inactive | inactive | inactive | inactive | 49 µM (active) | 43.6 µM (active) | inactive | inactive | 58.8 µM (active) | – | – | – | – | – | –
O=C1NC(=O)C2CC=CCC12 (stereo unspecified) | inactive | inactive | inactive | inactive | inactive | inactive | inactive | inactive | inactive | inactive | inactive | inactive | inactive | inactive | inactive | inactive | inactive | – | – | –
Cc1cc(-c2ccc(N=Nc3cc(S(=O)(=O)O)c4ccccc4c3N)c(C)c2)ccc1N=Nc1cc(S(=O)(=O)O)c2ccccc2c1N | inactive | inactive | inactive | inactive | inactive | inactive | – | inactive | – | inactive | inactive | – | inactive | inactive | inactive | inactive | inactive | inactive | 7.52 µM (active) | inactive
OCCOCC#CCOCCO | inactive | inactive | inactive | inactive | inactive | inactive | – | inactive | inactive | inactive | inactive | inactive | – | inactive | inactive | inactive | inactive | inactive | inactive | –
CN1CCCN=C1/C=C/c1cccs1 | inactive | inactive | inactive | inactive | inactive | inactive | – | inactive | inactive | inactive | inactive | inactive | inactive | – | inactive | inactive | inactive | inactive | inactive | inactive
CN1CCN(C)CC1 | inactive | inactive | inactive | inactive | inactive | inactive | – | inactive | inactive | inactive | inactive | inactive | inactive | inactive | – | inactive | inactive | inactive | inactive | –
CC(=O)O[Si](C)(OC(C)=O)OC(C)=O | inactive | inactive | inactive | inactive | inactive | inactive | – | inactive | inactive | inactive | inactive | inactive | inactive | inactive | inactive | inactive | – | inactive | inactive | –
CN(CCCN1c2ccccc2CCc2ccccc21)CC(=O)c1ccc(Cl)cc1 | inactive | inactive | inactive | inactive | inactive | inactive | inactive | – | – | inactive | inactive | inactive | inactive | – | – | inactive | inactive | inactive | – | –
C=C(C)C(=O)OCCOCCOCCOCCOC(=O)C(=C)C | inactive | inactive | inactive | inactive | inactive | inactive | – | inactive | inactive | inactive | inactive | – | – | inactive | inactive | inactive | inactive | inactive | inactive | –
CC1CN(c2ccccc2)NC1=O (stereo unspecified) | inactive | inactive | inactive | inactive | inactive | inactive | – | inactive | inactive | inactive | inactive | inactive | inactive | inactive | inactive | inactive | – | inactive | inactive | inactive
Sc1nc(S)nc(S)n1 | inactive | inactive | inactive | inactive | inactive | inactive | inactive | inactive | inactive | inactive | – | inactive | inactive | – | inactive | – | inactive | – | inactive | –
CC/C=C1/OC(=O)c2ccccc21 | inactive | inactive | inactive | inactive | inactive | inactive | inactive | – | inactive | inactive | inactive | inactive | inactive | – | inactive | inactive | inactive | – | inactive | –
SCCc1cnccn1 | inactive | inactive | inactive | inactive | inactive | inactive | inactive | inactive | inactive | inactive | inactive | inactive | – | inactive | inactive | – | inactive | – | inactive | inactive
CC(CC=O)c1ccccc1 (stereo unspecified) | inactive | inactive | inactive | inactive | inactive | inactive | inactive | inactive | inactive | inactive | – | inactive | inactive | inactive | inactive | inactive | inactive | – | inactive | inactive
Cc1ccc([N+](=O)[O-])c(N)c1 | inactive | inactive | inactive | inactive | inactive | inactive | inactive | inactive | inactive | inactive | inactive | inactive | inactive | inactive | inactive | inactive | inactive | – | inactive | inactive
OC[C@H]1O[C@@H](OCCc2ccc(O)cc2)[C@H](O)[C@@H](O)[C@@H]1O | inactive | inactive | inactive | inactive | inactive | inactive | inactive | inactive | inactive | – | – | inactive | inactive | – | inactive | inactive | inactive | – | inactive | inactive
